Test results published in PubChem BioAssay (NCI).
This is part of a sample that, as a whole, favours compounds with a hit. Of some 83,000 tested, about 20% had one in any assay.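 The endpoint reported here, percent growth, reads 100 for growth as untreated, 0 for no net growth and -100 for all cells dead.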 The source made the active and inactive calls. How the source made its calls: active means growth percent below 10; inactive means the rest.

Columns and labels:
Test in all cases: NCI-60 one-dose screen, 48 h (100 = growth as untreated, 0 = no growth, -100 = all killed)
[1] = system: HCT-15 colon; settings: 10 µM unless noted
[2] = system: HT29 colon; settings: 10 µM unless noted
[3] = system: SNB-75 CNS; settings: 10 µM unless noted
[4] = system: SNB-19 CNS; settings: 10 µM unless noted
[5] = system: U251 CNS; settings: 10 µM unless noted
[6] = system: PC-3 prostate; settings: 10 µM unless noted
[7] = system: SK-MEL-5 melanoma; settings: 10 µM unless noted
[8] = system: LOX IMVI melanoma; settings: 10 µM unless noted
[9] = system: SK-MEL-28 melanoma; settings: 10 µM unless noted
[10] = system: SK-MEL-2 melanoma; settings: 10 µM unless noted
[11] = system: SN12C renal; settings: 10 µM unless noted
[12] = system: UO-31 renal; settings: 10 µM unless noted
[13] = system: TK-10 renal; settings: 10 µM unless noted
[14] = system: ACHN renal; settings: 10 µM unless noted
[15] = system: CAKI-1 renal; settings: 10 µM unless noted
[16] = system: A498 renal; settings: 10 µM
[17] = system: HL-60(TB) leukemia; settings: 10 µM unless noted
[18] = system: CCRF-CEM leukemia; settings: 10 µM unless noted
[19] = system: UACC-62 melanoma; settings: 10 µM unless noted
[20] = system: EKVX NSCLC; settings: 10 µM unless noted

Measured: growth

CCOC(=O)c1c(C)n(Cc2ccccc2)c2cc(CN(C)C)c(O)cc12
inactive: [1] 63.4% | [2] 37% | [3] 50.5% | [4] 72.2% | [5] 67.8% | [6] 57.4% | [7] 82.5% | [8] 28.8% | [9] 80.2% | [10] 92.1% | [11] 57.8% | [12] 43.8% | [13] 68.8% | [14] 81.5% | [15] 61.6% | [16] 43.2% | [17] 62% | [18] 41.2%

O=C(CC1(O)C(=O)N(Cc2ccccc2)c2ccccc21)c1ccc(C(=O)NCC2CCC3(CC2)OOC2(CCCCC2)OO3)cc1 (stereo unspecified)
active: [1] 0.81% | [2] -51.6% | [3] -75.6% | [5] -77.2% | [6] -61% | [19] 0.976% | [8] -84.1% | [10] 6.18% | [20] -63.3% | [11] -60.9% | [12] -81.2% | [13] -93.2% | [14] -87.7% | [15] -90.4% | [16] -88.7% | [17] -67.4% | [18] -41.2%
inactive: [4] 20.3% | [9] 63.1%

CNC12C3C4C1C1C2C3C41C(=O)N[C@H](C(=O)N(C)[C@H](C[C@@H](OC(C)=O)c1nc(C(=O)N[C@@H](Cc2ccccc2)C[C@H](C)C(=O)OC)cs1)C(C)C)C1CC1 (stereo partly specified)
active: [2] -12.6% | [8] 0.284% | [17] -34.9% | [18] -1.11%
inactive: [1] 11.4% | [3] 26.9% | [4] 33.4% | [5] 10.1% | [6] 16.9% | [19] 13.9% | [9] 62.3% | [10] 25.4% | [20] 30.9% | [11] 31.5% | [12] 36.3% | [13] 23.4% | [15] 87.9% | [16] 21.3%

CCn1c2ccccc2c2cc(C(=O)c3ccc(C)c4ccccc34)ccc21
inactive: [1] 15.7% | [3] 51% | [4] 20.7% | [5] 10.3% | [6] 18.7% | [9] 17.9% | [10] 24% | [20] 32% | [12] 30.5% | [13] 38% | [14] 23.9% | [15] 28.8% | [18] 18.2%
active: [2] -7.41% | [19] 1.49% | [8] 1.21% | [16] 7.13% | [17] 8.9%

C=CC12CCN(CC1)C(C(O)c1ccnc3ccc(OC)cc13)C2 (stereo unspecified)
inactive: [1] 66.1% | [2] 11.9% | [3] 52.7% | [4] 98.5% | [5] 80.6% | [6] 66% | [19] 92.8% | [8] 89% | [9] 85.1% | [10] 97.3% | [11] 83.5% | [12] 48.3% | [13] 88.4% | [14] 80.4% | [15] 69.8% | [18] 75.8%

O=C(CCCCCCC(=O)Nc1ccc(N(CCCl)CCCl)cc1)NO
active: [3] 6.28% | [7] -56.6% | [8] -19.9%
inactive: [1] 72% | [2] 30.5% | [4] 45% | [5] 17.9% | [6] 54.6% | [10] 49.5% | [20] 76.7% | [11] 18.8% | [12] 62% | [13] 38.5% | [14] 16.7% | [15] 23% | [16] 54.1% | [17] 18.4% | [18] 19.4%

C/C(=C\c1ccn(-c2ccc(N)cc2C(F)(F)F)n1)[C@@H]1C[C@@H]2O[C@]2(C)CCC[C@H](C)[C@H](O)[C@@H](C)C(=O)C(C)(C)[C@@H](O)CC(=O)O1
inactive: [1] 14% | [2] 10.5% | [4] 21.5% | [5] 13.3% | [6] 15.4% | [19] 27.7% | [8] 26.4% | [9] 63.2% | [10] 18.1% | [20] 33.7% | [11] 22.6% | [12] 38.2% | [13] 39.8% | [14] 50% | [15] 31.4% | [18] 16.3%
active: [3] -7.43% | [16] -4.95%

CCOC(=O)N1CC1
inactive: [1] 96.3% | [2] 97.5% | [3] 90.8% | [4] 98.4% | [5] 96.3% | [6] 88.1% | [19] 88.4% | [8] 92.7% | [9] 103% | [10] 105% | [20] 84% | [11] 95.8% | [12] 80.7% | [13] 112% | [14] 94.8% | [15] 95.1% | [16] 111%

ClCCN(CCCl)c1ccc(-n2cnc3c(Cl)ncnc32)cc1
active: [1] -26.7% | [9] -10.5% | [12] -85.9% | [15] -88.2% | [17] -9.68%
inactive: [2] 12.7% | [3] 26.1% | [4] 79.2% | [5] 32.8% | [6] 64.1% | [7] 86.3% | [10] 69% | [20] 28.7% | [11] 47.8% | [13] 84.7% | [16] 95.2% | [18] 13.1%

O=C(CC1(O)C(=O)N(Cc2ccccc2)c2ccc(Br)cc21)c1ccc(C(=O)NCC2CCC3(CC2)OOC2(CCCCC2)OO3)cc1 (stereo unspecified)
inactive: [3] 15% | [4] 56.1% | [19] 80.7% | [9] 77.4% | [10] 34.1%
active: [1] 2.73% | [2] -65.5% | [5] -85.4% | [6] -36.3% | [8] -79.7% | [20] -65% | [11] -55.8% | [12] -73.3% | [13] -80.9% | [14] -83% | [15] -90.8% | [17] -57.3% | [18] -41.6%

COc1cc([C@@H]2c3cc4c(cc3[C@H](OC(C)=O)[C@H]3COC(=O)[C@H]23)OCO4)cc(OC)c1OC
active: [1] 9.64% | [2] 5.66% | [16] -7.56% | [17] -24.8%
inactive: [3] 41.4% | [4] 39.4% | [5] 18.9% | [6] 30.2% | [19] 43.2% | [8] 18.7% | [9] 64.3% | [10] 33.2% | [20] 38.3% | [11] 31.9% | [12] 43.7% | [13] 65.9% | [14] 28.7% | [18] 14.4%

C[C@]12CC[C@H]3[C@@H](C[C@@H]4SC(Nc5ccccc5)=N[C@@]45CC(O)CC[C@]35C)[C@@H]1CCC2O (stereo partly specified)
active: [1] -30.2% | [2] -38.5% | [3] -5.43% | [5] -30.1% | [8] -81.5% | [18] 0.738%
inactive: [4] 26.5% | [6] 39.2% | [19] 39.8% | [9] 27.3% | [10] 51.7% | [20] 73.2% | [11] 10.1% | [12] 26.1% | [13] 65% | [14] 36.8% | [15] 49% | [17] 15.7%

COC(C(=O)[C@@H](O)[C@@H](C)O)[C@@H]1Cc2cc3cc(O[C@H]4C[C@@H](O[C@H]5C[C@@H](O)[C@H](O)C(C)O5)[C@H](O)C(C)O4)c(C)c(O)c3c(O)c2C(=O)[C@H]1O[C@H]1C[C@@H](O[C@H]2C[C@@H](O[C@H]3C[C@@H](O)[C@@H](O)C(C)O3)[C@@H](O)C(C)O2)[C@H](O)C(C)O1 (stereo partly specified)
active: [2] -11.9% | [3] -31.8% | [5] 1.11% | [19] -52.2% | [8] -10.6% | [9] -9.88% | [10] -61.3% | [12] -3.24% | [14] 0.535%
inactive: [1] 47.7% | [4] 11.7% | [6] 21.6% | [20] 24.4% | [13] 12.1% | [15] 12.6% | [17] 30.5% | [18] 29.4%

O=C1N[C@@H]2[C@@H](O)[C@@H](O)[C@H](O)C[C@H]2c2cc3c(c(O)c21)OCO3
active: [1] 1.81% | [2] -14.9% | [3] -25.3% | [4] -8.68% | [5] -10.5% | [6] -8.66% | [7] -72.7% | [8] -48.8% | [10] -63.6% | [20] -26.3% | [11] -18.4% | [12] -31% | [13] -12.6% | [14] -45.5% | [16] -53.4% | [17] -37.8% | [18] 2.84%

ClCCN(CCCl)c1ccc(/C=N\N=C\c2ccc(N(CCCl)CCCl)cc2)cc1
inactive: [1] 37.3% | [2] 39.3% | [3] 72.1% | [4] 69.2% | [5] 47.4% | [6] 34.3% | [7] 49.7% | [8] 10.7% | [10] 36.7% | [20] 47.1% | [11] 36.3% | [13] 47.2% | [14] 40.1% | [16] 75% | [18] 25%
active: [12] -16.2% | [15] 7.35%

O=C(c1ccccc1O)c1[nH]c(Cl)c(Cl)c1-n1c(C(=O)c2ccccc2O)cc(Cl)c1Cl
inactive: [8] 10.5% | [9] 14.2%
active: [1] 9.94% | [2] 4.28% | [3] -1.42% | [4] 9.34% | [5] -11.8% | [6] -13.4% | [19] -22% | [10] -36.9% | [11] -14.2% | [12] -3.72% | [13] 6.68% | [14] -9.76% | [15] -11.1% | [16] -33.3% | [18] 3.92%
